Measurements: PubChem BioAssay (NCI)
About 83,000 compounds went through this panel and 20% of them were active in at least one assay; those are over-represented in the sample as a whole.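 Results are percent growth after 48 hours of single-concentration exposure. 100 means growth as in untreated cells, lower positive values show inhibition; negative values down to -100 show cell death.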 Values without a mark were called inactive. Activity calls are given as the source filed them. The calls were made as follows: active = growth percent below 10; inactive = the rest.

Each compound was assayed on SK-MEL-28 melanoma (assay: NCI-60 one-dose screen, 48 h (100 = growth as untreated, 0 = no growth, -100 = all killed)). Conditions: 10 µM unless noted.
`COc1c(C(=O)Nc2ccc(C)c(Br)c2)ccc2ccccc12` was tested, and the growth was 93.3%. `O=C(Nc1ccc(Oc2cccc(F)c2)c(Cl)c1)c1cccnc1` gave a growth of 54%. For `COC12C=C/C(=C(/C(=O)OCc3ccncn3)C(=O)CCCCCCCCC3(OC)C=C/C(=C(/C(=O)OCc4ccncn4)C(=O)CCCCCCCC1)O3)O2`, the growth was -19.2% (active). For `COC1=CC(c2ccc[nH]2)=N/C1=C\c1[nH]c(C)c(C(=O)OC(C)C)c1C`, the growth was -54.5% (active). For `O=C(Nc1cccc(Cl)c1)Nc1cccc(Cn2c(=O)[nH]c3ccc(Oc4ncccn4)cc3c2=O)c1`, the growth was 59.1%. `Cc1ccc(C)n1-c1ccccc1-n1c(C)ccc1C` was tested, and the growth was 93.6%. With `COc1ccc(/C=C/C(=O)c2ccc(Nc3ccnc4cc(Cl)ccc34)cc2)cc1` the growth was 118%. Compound `CCN(CC)c1ccc(\C=N/N=C(N)/C(N)=N\N=C/c2ccc(N(CC)CC)cc2)cc1` has a growth of 105%. For `O=[N+]([O-])c1cccc(-c2nc3cc4nc5ccccc5[nH]c4cc3n2)c1`, the growth was 113%. `COc1ccc(/C=C(\C#N)n2nnc3cc(Cl)ccc32)cc1` showed a growth of 31.3%.
